This note sets out measurements from PubChem BioAssay (NCI).

Compounds without any hit were thinned out: in the full panel of roughly 83,000, 20% have a hit.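 Method: cells in 96-well plates; compound added at one concentration; 48 h incubation; percent growth measured; values under 10 scored active.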 Values without a mark were called inactive. Calls of active or inactive are those of the source.

This test has as its system HL-60(TB) leukemia. In words: NCI-60 one-dose screen, 48 h (100 = growth as untreated, 0 = no growth, -100 = all killed). As to conditions: 10 µM unless noted.
Turning to `COC(=O)[C@]12CC[C@@H](C(=O)/C=C/c3cccnc3)[C@@H]1[C@H]1CC[C@@H]3[C@@]4(C)C/C(=C/c5cccnc5)C(=O)C(C)(C)[C@@H]4CC[C@@]3(C)[C@]1(C)CC2`, the growth is -30.2% (active).

Take `COc1cccc(/C(C)=N/NC(=O)CSc2nc3ccccc3c(=O)n2CCc2ccc(S(N)(=O)=O)cc2)c1`: the growth was 58.5%.

`C=C(C)[C@@H]1CC[C@]2(c3ncc(C)o3)CC[C@]3(C)[C@H](CC[C@@H]4[C@@](C)(CCC#N)[C@H](C(=C)C)CC[C@]43C)[C@@H]12`: the growth is -27.9% [100 µM] (active).

As for `COc1ccccc1S(=O)(=O)Nc1ccc2c3c(cc(CCC(=O)NCCCCNc4cccc5c4C(=O)N(C4CCC(=O)NC4=O)C5=O)cc13)C(=O)N2C` (stereo unspecified), the growth was -1.81% (active).

Consider `O=C(NCc1ccccc1)C1CN(c2ccc(Cl)cc2)N(c2ccc(Cl)cc2)C1=O` (stereo unspecified), for which the growth was 81.7%.

As to `CC1(C)CC[C@]2(c3nnc(-c4ccncc4)o3)CC[C@]3(C)C(=CC[C@@H]4[C@@]5(C)CCC(=O)C(C)(C)[C@@H]5CC[C@]43C)[C@@H]2C1`, the growth is 30.7%.

Regarding `NCCCNc1nc2ccccc2c2c(=O)c3cc(F)cc(F)c3sc12`, the growth was 61.2%.

Take `CC(C)[O-].CC(C)[O-].CN(CCN(C)Cc1cc(F)cc(F)c1[O-])Cc1cc(F)cc(F)c1[O-].[Ti+4]`: the growth was 5.88% (active).

On to `O=C(CSc1ccc2nnc(-c3cccc(F)c3)n2n1)Nc1ccc2c(c1)OCO2`, for which the growth is 78.9%.

For the compound `N#C/C(=N\Nc1ccc(Cl)cc1)C(=O)Nc1cc(-c2ccccc2)nn1-c1ccccc1`, the growth was 27.5%.

As to `Cc1ccncc1C(=O)O`, the growth was 106%.

Turning to `O=C1CC(c2ccc(O)c(O)c2)Oc2cc(O)c([C@@H]3O[C@H](CO)[C@@H](O)[C@H](O)[C@H]3O)c(O)c21` (stereo partly specified), the growth was 99.6%.

In the case of `c1csc(-c2cn3nc(-c4c[nH]c5ccccc45)sc3n2)c1`, the growth was 7.07% (active).

Turning to `O/N=C/c1cccs1`, the growth was 95.3%.

As to `CCN(CC)CCC(=O)Nc1cccc2c1C(=O)c1c(c(O)c3ccccc3c1O)C2=O`, the growth is 27.8%.

Turning to `c1ccc(CNCCNCc2ccccc2)cc1`, the growth was 105%.

Consider `CC(C)c1cc(C(C)C)c(S(=O)(=O)Oc2ccc(NC(=O)c3ccc(Cl)cc3)cc2)c(C(C)C)c1`, for which the growth was 16.9%.

`COc1ccc(N=N/N=c2\sc3cc(OC)ccc3n2C)cc1`: the growth was 102%.

`COC1CC(C)C(OC)c2cc(O)cc(c2O)NC(=O)/C(C)=C/C=C\C(C)C(OC(N)=O)/C(C)=C\C(C)C1OC` (stereo unspecified): the growth was -51.6% (active).

For `CCN(CC)CC(O)CNc1ccnc2cc(Cl)c(Cl)cc12` (stereo unspecified), the growth is 92.2%.

`COc1ccc(C(=O)CSc2nnc(-c3cc(-c4ccccc4)nc4ccccc34)o2)cc1`: the growth is 111%.

`O=[N+]([O-])c1ccc(OCCO)cc1`: the growth was 125%.

Regarding `O=S(=O)(NCCNc1cc(-c2cn(-c3ccccc3)nc2-c2ccccc2)ccn1)c1cccc2ccccc12`, the growth was 36.4%.

For the compound `COC(=O)C1=C(C(=O)Nc2cccnc2)C2OC1(C(Cc1ccccc1)Oc1ccccc1)C1OC21` (stereo unspecified), the growth was -56.2% (active).

`[O-]/[N+](=C\c1ccccc1)CC1(O)CCCCC1`: the growth was 98.5%.

Regarding `COc1ccc(C2OC(c3cc(-c4cc5ccccc5o4)nn3-c3ccccc3)=NN2C(C)=O)cc1` (stereo unspecified), the growth is 84.3%.

For `O/N=C1\c2ccccc2-c2ccc(Br)cc21`, the growth is 109%.

As to `OC(c1cc(-c2ccc(Cl)cc2)nc2c(Cl)cccc12)C1CCCCN1` (stereo unspecified), the growth is -67% (active).

As to `Cc1c(NC(=O)c2sc3nc4c(cc3c2N)CN(Cc2ccccc2)CC4)cccc1C(F)(F)F`, the growth is 3.22% (active).

`Cc1cnc(C=O)c2cccc([N+](=O)[O-])c12`: the growth is 66.1%.

With `O=C1c2cc3c(cc2-c2c1c1ccc(F)cc1c(=O)n2C[C@H](O)[C@@H](O)[C@H](O)CO)OCO3`, the growth is -3.71% (active).

For the compound `Cn1nc(C(F)(F)F)cc1-c1c[nH]c(OCc2ccc(Cl)cc2)c(-c2ccc(Cl)c(C(F)(F)F)c2)c1=O`, the growth is -28% (active).

For `CCOC(=O)c1ccc(Nc2ccnc(SCC(=O)c3ccc(C#N)cc3)n2)cc1`, the growth is 75.6%.

Consider `O=C(CCl)Nc1ccc2c(Nc3cc(O)ccc3Cl)ncnc2c1`, for which the growth is -53.2% (active).

As for `O=C(/C=C/c1ccccc1)c1c[nH]c2ccccc2c1=O`, the growth was -12.9% (active).

As for `CN(C)c1ccc(/C=C/c2c(F)cccc2F)cc1`, the growth is 98.8%.
